Where a name gives a salt, the structure may show the parent alone.
What was measured:
Details in all cases: 20 µM
[1] = tested on: Salmonella enterica typhimurium; test: growth AUC normalised to DMSO control (fraction of control); higher = less growth inhibition, active = hit call of the paper
Method in brief: (§1)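 Pathogens passaged twice anaerobically were inoculated at a starting OD578 of 0.01 into pre-reduced mGAM plates with drug at 20 μM and 1% DMSO, sealed with breathable membranes. Haemophilus parainfluenzae medium was supplemented with hemin and NAD. OD578 was read hourly for 24 h, with three biological replicates. Growth-curve AUC was computed by the trapezoidal rule up to the exponential-to-stationary transition and normalised to DMSO controls on the same plate.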

[2] = tested on: Shigella flexneri; test: as above
Method in brief: as §1

[3] = tested on: Vibrio cholerae; test: as above
Method in brief: as §1

[4] = tested on: Yersinia pseudotuberculosis; test: as above
Method in brief: as §1

[5] = tested on: P. vulgatus RND KO; test: growth AUC normalised to DMSO control (median) (fraction of control); higher = less growth inhibition, active = hit call of the paper
Method in brief: (§2)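 Strains were passaged twice overnight without oxygen, then grown in mGAM in 96-well plates with each approved-drug library compound at 20 μM and 1% DMSO, starting at OD578 0.01. OD578 was read hourly for 24 h inside an anaerobic incubator. Curves were truncated at entry into stationary phase, and the trapezoidal-rule area under the curve was normalised to same-plate vehicle wells. The value is the median across three biological replicates.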

[6] = tested on: P. vulgatus WT; test: as above
Method in brief: as §2

[7] = tested on: S. enterica typhimurium WT; test: as above
Method in brief: as §2

[8] = tested on: S. enterica typhimurium tolC KO; test: as above
Method in brief: as §2

Measured: growth AUC normalised to DMSO control
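Wherever growth AUC normalised to DMSO control (median) is given: active when median AUC fell below 0.1.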

CCCCC(CC)CN1CN(CC(CC)CCCC)CC(C)(N)C1 (stereo not given) [Hexetidine]
inactive: [1] 1.04 | [2] 1.05 | [3] 1.02 | [4] 1.04 | [5] 1.02 | [6] 1.03 | [7] 1.02 | [8] 0.88

Cc1nnc(NS(=O)(=O)c2ccc(N)cc2)s1 [Sulfamethizole]
inactive: [1] 0.985 | [2] 0.98 | [3] 0.978 | [4] 1.01 | [5] 1 | [6] 1 | [7] 0.978 | [8] 0.984

COc1ccccc1N1CCN(CCCNc2cc(=O)n(C)c(=O)n2C)CC1 [Urapidil hydrochloride]
inactive: [1] 1.01 | [2] 0.992 | [3] 0.984 | [4] 1 | [5] 0.976 | [6] 0.976 | [7] 1 | [8] 0.992

Nc1ccn([C@H]2CC[C@@H](CO)O2)c(=O)n1 [Zalcitabine]
inactive: [1] 1.02 | [2] 1.02 | [3] 1.06 | [4] 1.04 | [5] 1.04 | [6] 1.06 | [7] 1 | [8] 1.01

Nc1ccc(S(=O)(=O)NC(=O)c2ccccc2)cc1 [Sulfabenzamide]
inactive: [1] 1.02 | [2] 1.03 | [3] 1.06 | [4] 1.04 | [5] 1.05 | [6] 1.1 | [7] 1 | [8] 1.01

O=c1n(CCCN2CCN(c3cccc(Cl)c3)CC2)nc2ccccn12 [Trazodone hydrochloride]
inactive: [1] 0.992 | [2] 0.991 | [3] 0.957 | [4] 0.984 | [5] 0.993 | [6] 1.01 | [7] 1 | [8] 0.964

C[C@@H](O[C@H]1OCCN(Cc2n[nH]c(=O)[nH]2)[C@H]1c1ccc(F)cc1)c1cc(C(F)(F)F)cc(C(F)(F)F)c1 [Aprepitant]
active: [5] 0.0129 | [6] 0.0137
inactive: [1] 0.993 | [2] 0.978 | [3] 0.985 | [4] 0.976 | [7] 0.994 | [8] 0.997

COc1ccccc1OCCNCC(O)COc1cccc2[nH]c3ccccc3c12 (stereo not given) [Carvedilol]
inactive: [1] 1.02 | [2] 1 | [3] 0.994 | [4] 0.997 | [5] 0.995 | [6] 0.989 | [7] 0.994 | [8] 0.944

C[C@H]1C[C@@H]2[C@H]([C@@H](O)C[C@@]3(C)[C@H]2CC[C@]3(O)C(=O)CO)[C@@]2(C)C=CC(=O)C=C12 [Methylprednisolone, 6-alpha]
inactive: [1] 0.997 | [2] 0.998 | [3] 0.997 | [4] 0.993 | [5] 0.96 | [6] 0.982 | [7] 1 | [8] 1

COc1cc(N)c(Cl)cc1C(=O)NC1CCN(Cc2ccccc2)CC1 [Clebopride maleate]
inactive: [1] 0.996 | [2] 0.998 | [3] 0.995 | [4] 1 | [5] 0.987 | [6] 0.999 | [7] 0.998 | [8] 1

CC(C)(C)NCC(O)c1ccc(O)c(CO)c1 (stereo not given) [Salbutamol]
inactive: [1] 0.985 | [2] 0.97 | [3] 0.984 | [4] 0.985 | [5] 0.985 | [6] 0.956 | [7] 0.992 | [8] 0.997

Clc1ccc(C(Cn2ccnc2)OCc2c(Cl)cccc2Cl)c(Cl)c1 (stereo not given) [Isoconazole]
inactive: [1] 0.997 | [2] 1.01 | [3] 0.949 | [4] 1.01 | [5] 0.95 | [6] 0.949 | [7] 0.995 | [8] 0.953

O=C1c2ccccc2S(=O)(=O)N1CCCCN1CCN(c2ncccn2)CC1 [Ipsapirone]
inactive: [1] 0.991 | [2] 0.99 | [3] 0.957 | [4] 0.998 | [5] 1 | [6] 1.01 | [7] 0.989 | [8] 1.01

CN(C(=O)CN(CCO)CC(=O)N(C)C(C)(C)Cc1ccccc1)C(C)(C)Cc1ccccc1 [Oxethazaine]
inactive: [1] 0.974 | [2] 1.01 | [3] 0.99 | [4] 0.995 | [5] 0.688 | [6] 0.646 | [7] 1.01 | [8] 0.966

CC(=O)O[C@]1(C(C)=O)CC[C@H]2[C@@H]3C=C(C)C4=CC(=O)CC[C@]4(C)[C@H]3CC[C@@]21C [Megestrol acetate]
inactive: [1] 1.02 | [2] 1.12 | [3] 1.1 | [4] 1.05 | [5] 0.992 | [6] 0.999 | [7] 1.01 | [8] 0.931

OC(CCCN1CCCCC1)(c1ccccc1)c1ccccc1 [Diphenidol hydrochloride]
inactive: [1] 0.999 | [2] 1 | [3] 1 | [4] 1.01 | [5] 1.04 | [6] 1.04 | [7] 1 | [8] 0.987

Cc1ccccc1OCC(O)CO (stereo not given) [Mephenesin]
inactive: [1] 0.999 | [2] 1 | [3] 0.999 | [4] 0.994 | [5] 1.01 | [6] 1.01 | [7] 1 | [8] 1

Nc1nc2c(ncn2COCCO)c(=O)[nH]1 [Acyclovir]
inactive: [1] 1.01 | [2] 1.01 | [3] 1.01 | [4] 0.995 | [5] 1.05 | [6] 1.02 | [7] 1 | [8] 1

NS(=O)(=O)c1cc2c(cc1Cl)NCNS2(=O)=O [Hydrochlorothiazide]
inactive: [1] 1.02 | [2] 0.994 | [3] 1.05 | [4] 1.01 | [5] 0.981 | [6] 0.997 | [7] 0.996 | [8] 1.02

Nc1ncnc2c1ncn2C1OC(COP(=O)(O)O)C(O)C1O (stereo not given) [Adenosine 5'-monophosphate monohydrate]
inactive: [1] 0.999 | [2] 0.986 | [3] 0.981 | [4] 1 | [5] 0.977 | [6] 0.984 | [7] 0.992 | [8] 0.995

OCCN(CCO)c1nc(N2CCCCC2)c2nc(N(CCO)CCO)nc(N3CCCCC3)c2n1 [Dipyridamole]
inactive: [1] 1.01 | [2] 1.01 | [3] 1.01 | [4] 1 | [5] 1 | [6] 0.997 | [7] 1.02 | [8] 0.956

CC(C)[N+](C)(CCOC(=O)C1c2ccccc2Oc2ccccc21)C(C)C [Propantheline bromide]
inactive: [1] 0.974 | [2] 0.983 | [3] 0.967 | [4] 1 | [5] 0.966 | [6] 0.958 | [7] 1 | [8] 0.981

CNCCC(Oc1ccccc1OC)c1ccccc1 (stereo not given) [Nisoxetine hydrochloride]
inactive: [1] 0.949 | [2] 1.02 | [3] 1 | [4] 0.993 | [5] 1.01 | [6] 1 | [7] 0.957 | [8] 0.91

CCCCN1CCCCC1C(=O)Nc1c(C)cccc1C (stereo not given) [Bupivacaine hydrochloride]
inactive: [1] 1.04 | [2] 0.973 | [3] 0.998 | [4] 0.973 | [5] 1.01 | [6] 0.998 | [7] 0.998 | [8] 0.985

Cc1ncc([N+](=O)[O-])n1CC(C)O (stereo not given) [Secnidazole]
inactive: [1] 0.996 | [2] 0.953 | [3] 0.99 | [4] 1 | [7] 1.01 | [8] 1
active: [5] 0.0215 | [6] 0.0204

CC(=O)OCC(=O)NCCCOc1cccc(CN2CCCCC2)c1 [Roxatidine acetate hydrochloride]
inactive: [1] 0.99 | [2] 0.981 | [3] 1 | [4] 0.939 | [5] 0.996 | [6] 0.985 | [7] 0.994 | [8] 0.986

CC[C@H](c1ccc(O)cc1)[C@@H](CC)c1ccc(O)cc1 [Hexestrol]
inactive: [1] 0.998 | [2] 1 | [3] 0.932 | [4] 0.999 | [5] 0.766 | [6] 0.825 | [7] 0.989 | [8] 0.889

O=S(=O)(O)CCS [Coenzyme M]
inactive: [1] 1 | [2] 1.02 | [3] 1.01 | [4] 0.997 | [5] 1.01 | [6] 1.01 | [7] 1.01 | [8] 1

O=C(CCCCCCC(=O)Nc1ccccc1)NO [Vorinostat]
inactive: [1] 0.994 | [2] 1.03 | [3] 0.996 | [4] 1.03 | [5] 1.01 | [6] 1.06 | [7] 0.997 | [8] 1

CN(C)CCC(c1ccc(Br)cc1)c1ccccn1 (stereo not given) [Brompheniramine maleate]
inactive: [1] 0.99 | [2] 1 | [3] 1.02 | [4] 1 | [5] 0.994 | [6] 0.995 | [7] 0.977 | [8] 0.856
